IDE exosite FP – exo-site inhibitors of human IDE, primary screen, biochemical, fluorescence anisotropy, probe displacement. purified IDE, FL-6b probe fluorescence polarization; hits give low values. 6.3% of 17,000 active. z-score at 20 µM. Insulin-degrading enzyme (Homo sapiens), P14735;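 active means z-score of -3 or lower, meaning strong loss of probe binding signal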;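 further: His-tagged human IDE residues 42-1019 made in E. coli with 30 nM FL-6b probe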
Starred values were filed as active, the others as inactive; ! = repeats disagree. Many of the other results were omitted from the sample, so hits are more common in it than they were.

SMILES | IDE exosite FP
CCCNC(=O)N1C[C@@H]2N[C@H](C1)C2c1ccc(-c2cccc(OC)c2)cc1 (stereo not given in full) | -3.9*!
C/C=C/c1ccc([C@@H]2[C@@H](CO)N(C(C)=O)[C@@H]2CN(CC)C(=O)CN(C)C)cc1 | -0.57
COc1ccc(C#Cc2ccc([C@@H]3[C@H](CO)N4CCCCN(Cc5ccncc5)C[C@@H]34)cc2)cc1 | 1.2
COc1ccccc1C(=O)N1C[C@@H]2[C@H](c3ccccc31)[C@H](CO)N2C(=O)Cc1ccccc1 | 0.26
O=C1CN(Cc2ccccc2)C[C@H]2[C@H](c3ccc(-c4ccccc4F)cc3)[C@H](CO)N12 | -1.1
CNC[C@H]1OCCCC[C@@H](C)Oc2ccc(N)cc2C(=O)N([C@@H](C)CO)C[C@H]1C | 1.8
COc1ccccc1-c1ccc([C@H]2[C@H](C#N)N(C(=O)CN(C)C)[C@H]2CO)cc1 | -14*
O=C(O)C[C@H]1C[C@H]2c3cc(NC(=O)Cc4ccncc4)ccc3O[C@H]2[C@H](CO)O1 | -0.24
Cc1ccc(-c2ccc([C@@H]3[C@H]4CN(C(=O)Cc5ccccn5)CC(=O)N4[C@H]3CO)cc2)cc1 | -0.8
O=C(Cc1cccnc1)N1CC(=O)N2[C@H](C1)[C@@H](c1ccc(C#CC3CCCCC3)cc1)[C@@H]2CO | 0.59
O=C(c1cnccn1)N1CC(=O)N2[C@H](CO)[C@H](c3ccc(C#CC4CCCCC4)cc3)[C@@H]2C1 | 0.18
Cc1cccc(S(=O)(=O)N2CCCCN3[C@@H](CO)[C@@H](c4ccc(-c5cccnc5)cc4)[C@@H]3C2)c1 | -3.3*
COc1ccccc1-c1ccc([C@H]2[C@H]3CN(C(=O)c4ccncc4)CCCCN3[C@H]2CO)cc1 | 0.95
O=C(Cc1ccccn1)N1[C@H](CO)[C@H]2c3ccccc3NC[C@H]21 | 2
CO[C@H]1CC[C@@H]2CCOc3ccc(C#N)cc3C(=O)N(C)[C@@H](C)C(=O)N(C)C[C@H]1O2 | 0.89
CN(C)CC(=O)N1CCCCN2[C@@H](CO)[C@@H](c3ccc(-c4cncnc4)cc3)[C@@H]2C1 | 0.079
O=C1CN(S(=O)(=O)c2ccccc2)C[C@H]2[C@H](c3ccc(C#Cc4ccccc4)cc3)[C@@H](CO)N12 | 1.3
Cc1ccc(-c2ccc([C@H]3[C@@H](CO)N4C(=O)CN(C(=O)c5cccnc5)C[C@@H]34)cc2)cc1 | -1.7
Cc1ccccc1-c1ccc([C@@H]2[C@@H](CO)N3C(=O)CN(C(=O)Cc4ccccn4)C[C@@H]23)cc1 | -20*
C/C=C/c1ccc([C@H]2[C@@H](CO)N3C(=O)CN(C(=O)c4ccc(F)cc4)C[C@@H]23)cc1 | 0.17
Cc1cccc(-c2ccc([C@@H]3[C@@H](CO)N4C(=O)CN(C(=O)c5cnccn5)C[C@H]34)cc2)c1 | -7.1*
COc1ccc2c3c([nH]c2c1)[C@@H](CO)N(Cc1ccc(Cl)cc1)CC31CCN(Cc2nccs2)CC1 | -0.34
C/C=C/c1ccc([C@@H]2[C@@H](CO)N3C(=O)CN(C(=O)Cc4cccnc4)C[C@H]23)cc1 | 1.1
O=C(c1ccccn1)N1CC(=O)N2[C@H](CO)[C@@H](c3ccc(C#Cc4ccccc4)cc3)[C@@H]2C1 | -7.3*
COc1ccccc1-c1ccc([C@H]2[C@@H](CO)N3CCCCN(S(=O)(=O)c4cn(C)cn4)C[C@H]23)cc1 | -9.3*
SMILES | IDE exosite FP
O=C(NC1CCCC1)N1CC(=O)N2[C@H](C1)[C@@H](c1ccc(/C=C/c3ccccc3)cc1)[C@@H]2CO | 0.84
COCC(=O)Nc1ccc2c(c1)[C@@H]1C[C@H](CC(=O)N[C@H](C)c3ccccc3)O[C@H](CO)[C@@H]1O2 | 1.1
C[C@H]1CN([C@@H](C)CO)C(=O)c2ccccc2-c2ccccc2CO[C@H]1CN(C)C(=O)CCC(F)(F)F | -0.68
C[C@H](NC(=O)C[C@H]1CC[C@@H]2[C@@H](COc3ccc(NC(=O)C4CCOCC4)cc3C(=O)N2C)O1)c1ccccc1 | -0.8
COc1ccccc1NC(=O)N1CC(=O)N2[C@H](CO)[C@H](c3ccc(-c4cccc(C)c4)cc3)[C@@H]2C1 | -3.7*
Cc1ccccc1-c1ccc([C@@H]2[C@H](CO)N3CCCCN(C(=O)CN4CCOCC4)C[C@@H]23)cc1 | -14*
COc1ccc2c3c([nH]c2c1)[C@H](CO)NCC31CN(C(=O)Nc2ccc3c(c2)OCO3)C1 | 1.5
N#C[C@H]1[C@@H](c2ccccc2)[C@H](CO)N1C(=O)c1ccc2c(c1)OCO2 | -0.035
O=C(c1ccccn1)N1CC(=O)N2[C@@H](CO)[C@@H](c3ccc(C#Cc4ccccc4)cc3)[C@@H]2C1 | -20*
Cc1cccc(S(=O)(=O)N2CCCCN3[C@@H](CO)[C@H](c4ccc(-c5ccncc5)cc4)[C@@H]3C2)c1 | 1.6
COc1ccc(C#Cc2ccc([C@H]3[C@H](CO)N4CCCCN(Cc5ccncc5)C[C@@H]34)cc2)cc1 | 1.8
N#C[C@H]1[C@H](c2ccc(C#CCC3CCCC3)cc2)[C@H](CO)N1C(=O)CN1CCOCC1 | 3.9
OC[C@H]1[C@H](c2ccc(C#Cc3ccccc3)cc2)[C@H]2CN(CC3CCOCC3)CCCCN21 | -0.67
COc1ccc(-c2ccc([C@@H]3[C@@H](CO)N4C(=O)CNC[C@@H]34)cc2)cc1 | 4.8
COc1cccc(S(=O)(=O)N2CCCCN3[C@@H](CO)[C@@H](c4ccc(-c5ccccc5)cc4)[C@@H]3C2)c1 | 5.5
COc1ccccc1NC(=O)N1CC(=O)N2[C@H](C1)[C@H](c1ccc(C#CCC(C)C)cc1)[C@@H]2CO | 1.8
CCC(=O)NC[C@H]1[C@H](c2ccccc2)[C@@H](CO)N1C(=O)C1CCC1 | 0.28
CCCC#Cc1ccc([C@@H]2[C@@H](CO)N3CCCCN(Cc4ccncc4)C[C@H]23)cc1 | 3.3
COc1ccccc1C#Cc1ccc([C@@H]2[C@@H](CO)N3CCCCN(CCC(F)(F)F)C[C@H]23)cc1 | -2.6
CC(C)C#Cc1ccc([C@H]2[C@@H](CO)N3CCCCN(CC4CC4)C[C@@H]23)cc1 | 4.7
COc1cccc(C#Cc2ccc([C@H]3[C@@H](CO)N4C(=O)CN(C(=O)C5CC5)C[C@H]34)cc2)c1 | -9.5*
CC(C)CC#Cc1ccc([C@H]2[C@@H](CO)N3C(=O)CN(C(=O)Cc4ccccc4)C[C@@H]23)cc1 | 1.7
O=S(=O)(c1ccccc1F)N1CCCCN2[C@@H](CO)[C@@H](c3ccc(-c4ccncc4)cc3)[C@@H]2C1 | 2
CCCNC(=O)c1cc2c(c(-c3cccc(-c4ccc(F)cc4)c3)n1)[C@H](CCO)N([S@@](=O)C(C)(C)C)C2 | 1.5
CN(C)C(=O)c1cccc(-c2ccc(C3[C@H]4CNC[C@@H]3N4S(=O)(=O)c3ccccc3F)cc2)c1 (stereo not given in full) | 0.56
O=C(C1CCCC1)N1CC(=O)N2[C@H](CO)[C@H](c3ccc(C#CC4CCCC4)cc3)[C@@H]2C1 | 2
CCCC#Cc1ccc([C@@H]2[C@H]3CN(Cc4cncnc4)CCCCN3[C@H]2CO)cc1 | 2.9
CO[C@H](CN(C)Cc1cc(F)ccc1F)[C@H](C)CN([C@H](C)CO)S(=O)(=O)c1ccc(C)cc1 | 0.57
COc1ccccc1NC(=O)N1CCCCN2[C@H](CO)[C@H](c3ccc(C#Cc4ccccc4)cc3)[C@@H]2C1 | -0.36
COc1cccc(-c2ccc(C3[C@H]4CNC[C@@H]3N4C(=O)NC3CCCCC3)cc2)c1 (stereo not given in full) | -3.8*!

Source: PubChem BioAssay
